# About 9,300 (1.5%) of roughly 640,000 compounds were called active. Cut-off read from the data, not from the text of the source: active = inhibition above about 32%; inactive = the rest. The sample as a whole holds a higher share of actives than the screen did.
# Assay: TEAD-YAP interaction inhibition, primary screen, TEAD-YAP interaction inhibitor project, luminescence, HEK-TIYL cells (AID 1259422);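 note: 0% = median of test compound wells and 100% = reference inhibitor wells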
# Settings: TEAD-Gal4/YAP UAS-luciferase luminescence, at 9.12 µM, stronger effect = higher value
row,Compound,inhibition
1,O=C(NCc1ccncc1)C(=O)NCC1OCCCN1S(=O)(=O)c1cccs1 (stereo not drawn),0.25% (inactive)
2,COc1cccc(/C=C2\SC(=S)N(c3ccc(C(=O)O)c(O)c3)C2=O)c1OC,47.1% (active)
3,CCOC(=O)c1cccc(NC(=O)COc2ccccc2Br)c1,54.5% (active)
4,O=c1onc(-c2cccs2)n1Cc1ccccc1,4.82% (inactive)
5,CN(c1ncnc2c1cnn2-c1ccc(Cl)cc1)C1CCCCC1,63.9% (active)
6,O=C(NCCOc1ccccc1)c1cnc(N2CCCC2CO)s1 (stereo not drawn),81.8% (active)
7,O=C(CN1C(=O)c2ccccc2S1(=O)=O)N1CCN(Cc2ccccc2)CC1,-9.54% (inactive)
8,CCOC(=O)N1CCC(NC(=O)C2CC23CCN(CC2CC=CCC2)CC3)CC1 (stereo not drawn),11.9% (inactive)
9,COc1ccc(C(=O)Nc2cc(C)nn2-c2nc3ccccc3[nH]2)cc1[N+](=O)[O-],10.1% (inactive)
10,O=C(c1cc(Cl)ccc1[N+](=O)[O-])N1CCCc2ccccc21,10.8% (inactive)
11,C=CCNC(=O)C1CCCN(S(=O)(=O)c2ccc(F)cc2)C1 (stereo not drawn),1.52% (inactive)
12,Cc1ccc[n+](CC(=O)c2ccc(Cl)cc2)c1C,1.36% (inactive)
13,CCc1ccccc1NC(=O)Cc1ccc([N+](=O)[O-])cc1,2.99% (inactive)
14,CC(NS(=O)(=O)c1cc(Cl)ccc1Cl)C(=O)Nc1ccc2c(c1)OCCO2 (stereo not drawn),-9.66% (inactive)
15,CCOc1ccc(S(=O)(=O)NCCOc2ccc(F)cc2)c(OCC)c1,10.6% (inactive)
16,CCCOc1ccc(/C(O)=C2/C(=O)C(=O)N(CCN(C)C)C2c2ccc(Cl)cc2)cc1C (stereo not drawn),4.59% (inactive)
17,O=C1C(=O)N(CCCn2ccnc2)C(c2ccc(Cl)cc2)/C1=C(/O)c1ccccc1 (stereo not drawn),7.39% (inactive)
18,CCNC(=O)CCc1nc(-c2cccc(C)c2)no1,-13.2% (inactive)
19,COc1ccc(-c2nc(C)cc(Nc3cc(OC)c(OC)c(OC)c3)n2)cc1,46.8% (active)
20,CNC(=O)c1ccccc1Nc1ccnc(Nc2ccc(N3CCOCC3)cc2)c1,8.21% (inactive)
21,Cn1c(=O)cc(OCC(=O)NCCN2CCOCC2)c2ccccc21,-3.6% (inactive)
22,CC(=O)Nc1ccc(Nc2nc(-c3ccccc3)nc3c2ncn3C(C)C)cc1,18% (inactive)
23,CCOC(=O)C(CC)Sc1nnc2c(n1)[nH]c1ccc(F)cc12 (stereo not drawn),-2.45% (inactive)
24,O=c1c(-c2ccccc2)[n+]([O-])c2ccccc2n1OCc1ccccc1Cl,-9.42% (inactive)
25,COc1cccc(C(=O)NC(c2cccc([N+](=O)[O-])c2)c2cc(Cl)c3cccnc3c2O)c1 (stereo not drawn),7.94% (inactive)

row,Compound,inhibition
1,OCCNC1CCCc2c1[nH]c1ccc(-c3ccccc3)cc21 (stereo not drawn),-12.6% (inactive)
2,Cc1ccc(C)c(OCC(=O)NC(C)(C)C)c1,1.69% (inactive)
3,COCc1cc(C(C)=O)ccc1OCC(=O)c1cc(C)n(-c2ccc(F)cc2)c1C,-1.2% (inactive)
4,COc1ccc(C(=O)N/C(=C/c2ccc(Cl)cc2)C(N)=O)cc1,-2.4% (inactive)
5,O=C1c2cc(O)ccc2-c2ccc(O)cc21,-8.01% (inactive)
6,COc1ccc(NC(=O)Cc2c[nH]c3ccccc23)cc1Cl,4.42% (inactive)
7,COc1ccc2oc(=O)c(-c3csc(NC(=O)c4ccccc4)n3)cc2c1,1.86% (inactive)
8,CC1=CN2C(=N)/C(=C/c3cc(C)n(-c4ccc(F)cc4)c3C)C(=O)N=C2S1,-6.11% (inactive)
9,CC(=O)NC(c1ccccc1)c1ccc2cccnc2c1O (stereo not drawn),82.8% (active)
10,CC(=O)Nc1sc(C)c(C)c1-c1nc2ccccc2s1,-2.29% (inactive)
11,Cc1ccc(N2CC(O)=C(c3nc4ccccc4n3C)C2=N)cc1C,-5.77% (inactive)
12,Cc1cc(N2CCN(c3ccccn3)CC2)nc2c(C)cccc12,2.36% (inactive)
13,CCOC(=O)C1=C(NC(=S)NC(=O)c2ccccc2)c2ccccc2CC1(CC)CC,51.5% (active)
14,COc1cc(/C=C2/SC(=Nc3ccccc3Cl)NC2=O)cc(OC)c1OC,-2.07% (inactive)
15,Cc1ccc(N(C(=O)c2snc(C(N)=O)c2N)C(C)C(=O)NC(C)(C)C)cc1C (stereo not drawn),-0.01% (inactive)
16,CC(=O)c1c(C)[nH]c(C(=O)Nc2ccc(Cl)c(C(F)(F)F)c2)c1C,3.78% (inactive)
17,O=C(c1cc(N2CCOCC2)nc2ccccc12)N1CCN(c2cccc(Cl)c2)CC1,-4.93% (inactive)
18,CN(C)c1ccc(-c2nc3ccc(C(=O)O)cc3s2)cc1,96.5% (active)
19,CCOC(=O)c1cnc2nc(NCc3cccc(OC)c3)[nH]n2c1=O,3.92% (inactive)
20,CC(C)c1ccc(CN[C@H]2C[C@H]3C(=O)N[C@H]([C@H](C)O)C(=O)N3C2)cc1,1.15% (inactive)
21,CC(C)[C@@H](CO)Nc1ccc2ncc(-c3ccc(C#N)cc3)n2n1,29.7% (inactive)
22,CCOC(=O)c1ccccc1Nc1nc(-c2ccc(OC)cc2)no1,8.95% (inactive)
23,Cn1nccc1C(=O)NC1CCCc2c1cnn2-c1ccc(F)cc1F (stereo not drawn),55.8% (active)
24,Cc1ccc(C(=O)NCCNc2ccc([N+](=O)[O-])cc2)cc1,1.76% (inactive)
25,O=c1c(C=Nc2ccc(Cl)cc2)c(Nc2ccccc2)nc2ccccn12,-17.1% (inactive)

row,Compound,inhibition
1,CCOC(=O)c1c(C)[nH]c(C(=O)OCC(=O)Nc2ccccc2C(C)(C)C)c1C,7.06% (inactive)
2,CCOC(=O)C1=C(C)N(c2ccc(C)c(C)c2)C(=O)/C1=C\c1cccs1,3.05% (inactive)
3,CC(C)N1CCC(N2CCN(Cc3nc(-c4ccccc4)cs3)CC2CCO)CC1 (stereo not drawn),-5.11% (inactive)
4,Cc1cc(NCc2ccccc2)nc(-n2nc(C)cc2C)n1,65.4% (active)
5,Cc1ccccc1Nc1ncnc2nc[nH]c12,-0.78% (inactive)
6,COc1cc(/C=N/NC(=O)c2cccs2)cc(OC)c1OC,-55.4% (inactive)
7,CC(C)(C)c1ccc(C(=O)Nc2ccc(N3CCOCC3)c(Cl)c2)cc1,0.56% (inactive)
8,CCOc1ccc(C2Oc3c(Br)cc(Br)cc3C=C2[N+](=O)[O-])cc1OC (stereo not drawn),86% (active)
9,COc1ccc(-c2nc3ncnc(NCCN4CCOCC4)c3[nH]2)cc1,-0.6% (inactive)
10,CCCNc1cc(-c2cccc(N)c2)ncn1,-10.6% (inactive)
11,C=CCn1c(C)cc(C2=NNC(=NCC)SC2)c1C,99.6% (active)
12,Nc1ccc2c(c1)C(=O)C(=O)c1cc(N)ccc1-2,99% (active)
13,Cc1ccc(Nc2nnc(-c3ccc(C(=O)N(C)C)cc3)c3ccccc23)cc1,-11.2% (inactive)
14,COCCCNc1ncnc2sccc12,-4.31% (inactive)
15,COc1ccc(/C=C2N=C(/C=C/c3ccc(Cl)cc3Cl)OC\2=O)cc1OC(C)=O,-1.28% (inactive)
16,c1ccc(CNc2nc(Nc3cccnc3)nc3c2ncn3-c2ccccc2)cc1,25.2% (inactive)
17,O=C(OCCN1C(=O)c2cccc3c(N4CCCCC4)ccc(c23)C1=O)c1cc(Cl)cc(Cl)c1,-2.51% (inactive)
18,S=C(S)NCCc1c[nH]c2ccccc12,10.8% (inactive)
19,COc1ccccc1C1N=C(c2cccs2)CC(c2ccccc2O)N1 (stereo not drawn),-31.6% (inactive)
20,Cc1c(C(=O)Nc2ccc3c(c2)Cc2ccccc2-3)oc2ccccc12,-8.71% (inactive)
21,Cc1cc(NC(=O)c2cccs2)ncc1NC(=O)c1ccccc1F,-50.5% (inactive)
22,CCc1nnc2n1N(C(C)=O)C(c1ccc3c(c1)CCCC3)=C(C(C)=O)S2,10.8% (inactive)
23,CCN=C1SC(CC(=O)Nc2ccccc2SC)C(=O)N1CC (stereo not drawn),-3.27% (inactive)
24,COc1cc(C(=O)N/N=C/c2cccs2)ccc1O,2.59% (inactive)
25,COc1ccc(C(=O)C[n+]2ccc(N)c(C)c2C)cc1,33% (active)

row,Compound,inhibition
1,COc1ccc(-n2cc(C(=O)N3CCN(c4cccc(Cl)c4)CC3)c3ccccc3c2=O)cc1,0.04% (inactive)
2,c1cncc(Nc2nc(NCc3nc4ccccc4[nH]3)c3ncn(-c4ccsc4)c3n2)c1,84.1% (active)
3,CCOC(=O)c1sc2nc(C)nc(N3CCCCC3)c2c1C,-2.79% (inactive)
4,Cc1ccccc1-n1c(C)cc(/C=C2\NC(=O)NC2=O)c1C,57.4% (active)
5,CCOc1ccc(S(=O)(=O)Nc2cc(C)cc(C)c2)cc1,-1.15% (inactive)
6,Cc1ccc(-c2nc(CSCC(=O)NC3CCN(Cc4ccccc4)CC3)c(C)o2)cc1,33.9% (active)
7,CSc1nnc(-c2ccncc2)n1CCCN1CCCC1=O,58.9% (active)
8,COc1ccc(C2=N/C(=C\c3cc(OC)c(OC)c(OC)c3)C(=O)O2)c(Cl)c1,-1.56% (inactive)
9,COC(=O)c1cc(S(=O)(=O)Nc2ccc(C(C)=O)cc2)cn1C,-5.94% (inactive)
10,CCOC(=O)c1c(/N=C/c2cccc(OC)c2OC)sc2c1CCN(CC)C2,4.12% (inactive)
11,CNC(=O)c1ccccc1Nc1cc(NC(=O)C2(c3ccccc3)CC2)ncc1C(F)(F)F,-1.5% (inactive)
12,COc1cccc(-c2nc3ccccc3c(=O)n2NC(=O)c2cccc(C)c2)c1,5.37% (inactive)
13,CC(C)C(=O)Nc1ccc(-c2nc3ccccc3o2)cc1,44.5% (active)
14,COC(=O)c1ccc(C)c(NC(=O)Nc2cccc(Cl)c2)c1,7.6% (inactive)
15,NC1=NC(=Nc2cc(Cl)cc(Cl)c2)c2ccccc21,-2.03% (inactive)
16,O=C(NCc1ccco1)c1ccc(N2CC3CC(C2)c2cccc(=O)n2C3)c(NC(=S)Nc2ccc(Cl)cc2Cl)c1 (stereo not drawn),-0.4% (inactive)
17,COc1ccc(OC)c(/C=N/NC(=O)COc2ccc(Br)cc2)c1,-1.77% (inactive)
18,O=C(NCCCNc1ccc([N+](=O)[O-])cc1Cl)c1ccc(Cl)cc1,3.65% (inactive)
19,O=C(NCC1CCC2(CCN(Cc3ccccc3)CC2)O1)c1ccc(F)c(Cl)c1 (stereo not drawn),-14.8% (inactive)
20,Nc1nonc1-c1nc2ccccc2n1CC(=O)N/N=C\c1cccc(F)c1,10.8% (inactive)
21,Cc1ccc(N2C(=O)c3cccc4c(Br)c([N+](=O)[O-])cc(c34)C2=O)c(C)c1,6.15% (inactive)
22,CCS(=O)(=O)c1cc([N+](=O)[O-])c(Sc2ccccc2N)s1,75.8% (active)
23,OCCN1CCN(C(c2ccc(F)cc2)c2ccc3cccnc3c2O)CC1 (stereo not drawn),87.9% (active)
